In publication PMC5540273 (PLoS ONE, 2017):

Columns and labels:
Details in all cases: concentration: 1 μM, replicates: in singlicate; n = 1
RIPK4 = test system: RIPK4
RIPK5 = test system: RIPK5
ROCK1 = test system: ROCK1
ROCK2 = test system: ROCK2
ROS1 = test system: ROS1
[1] = test system: RPS6KA4(Kin.Dom.1-N-terminal)
[2] = test system: RPS6KA4(Kin.Dom.2-C-terminal)
[3] = test system: RPS6KA5(Kin.Dom.1-N-terminal)
[4] = test system: RPS6KA5(Kin.Dom.2-C-terminal)
[5] = test system: T1, RSK1(Kin.Dom.1-N-terminal)
T1 construct: gene RPS6KA1

[6] = test system: T2, RSK1(Kin.Dom.2-C-terminal)
T2 construct: gene RPS6KA1

[7] = test system: T3, RSK2(Kin.Dom.1-N-terminal)
T3 construct: gene RPS6KA3

[8] = test system: T4, RSK2(Kin.Dom.2-C-terminal)
T4 construct: gene RPS6KA3

[9] = test system: T5, RSK3(Kin.Dom.1-N-terminal)
T5 construct: gene RPS6KA2

[10] = test system: T6, RSK3(Kin.Dom.2-C-terminal)
T6 construct: gene RPS6KA2

[11] = test system: T7, RSK4(Kin.Dom.1-N-terminal)
T7 construct: gene RPS6KA6

[12] = test system: T8, RSK4(Kin.Dom.2-C-terminal)
T8 construct: gene RPS6KA6

S6K1 = test system: S6K1
SBK1 = test system: SBK1
SGK2 = test system: SGK2
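Note: KINOMEscan kinase panel screen.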

Structure (SMILES)	%Inh (RIPK4) [%]	%Inh (RIPK5) [%]	%Inh (ROCK1) [%]	%Inh (ROCK2) [%]	%Inh (ROS1) [%]	%Inh [1] [%]	%Inh [2] [%]	%Inh [3] [%]	%Inh [4] [%]	%Inh [5] [%]	%Inh [6] [%]	%Inh [7] [%]	%Inh [8] [%]	%Inh [9] [%]	%Inh [10] [%]	%Inh [11] [%]	%Inh [12] [%]	%Inh (S6K1) [%]	%Inh (SBK1) [%]	%Inh (SGK2) [%]
Cc1cccc2c(-c3ccncn3)c(-c3ccc(F)cc3)nn12 [GW515532]	8	0	3	13	0	0	0	21	0	0	50	9	8	6	19	0	87	1	9	14
CC(C)c1ccc(O)cc1Nc1ccnc2ccc(C(F)(F)F)cc12 [GW482059]	0	0	86	26	0	11	0	23	0	0	0	0	10	0	7	0	0	0	5	0
CCc1ccc(-c2ccc3c(c2)-c2n[nH]cc2S(=O)(=O)N3C)cc1	0	0	0	0	0	2	0	0	0	0	30	7	52	5	17	1	20	0	0	0
O=C(Nc1n[nH]c2nc(-c3cccs3)c(Br)cc12)C1CCCC1 [SB-743341]	0	34	0	0	21	4	25	4	7	0	0	15	0	0	0	26	0	2	0	0
Cl.Cl.Cl.N#Cc1ccc(CCNc2nccc(-c3cccc(CN4CCNCC4)c3)n2)cc1 [GSK2137462]	0	19	33	41	6	0	0	19	5	10	0	0	0	0	13	0	31	34	24	0
COc1nccc(-c2c(-c3ccc(F)cc3)ncn2CCCN2CCOCC2)n1 [SB-282852]	47	6	32	20	0	17	0	0	0	0	11	27	17	0	38	0	36	29	0	36
Cc1nccc(-c2c(-c3ccc(F)cc3)ncn2CCCN2CCOCC2)n1.Cl [SB-282975]	33	13	0	0	23	100	15	5	8	0	5	29	44	9	0	22	6	9	29	27
Cc1ccc(-c2nc(Nc3ccncc3)c3ccccc3n2)s1 [GSK189015]	20	6	0	0	0	18	0	23	0	0	18	7	21	3	12	0	28	0	4	4
O=C1NC(=O)C(c2ccc(Cl)cc2)=C1Nc1ccc(O)cc1 [SB-340867]	0	0	0	0	0	0	0	0	0	9	0	13	0	0	0	0	0	0	0	0
Cn1cnc2c(N)ncnc21 [SKF-97623]	0	0	38	26	0	0	0	0	0	23	100	0	0	0	8	0	2	0	0	0
CCn1c(-c2ccccc2)nc2cnccc21 [SB-733416]	41	5	9	0	7	0	0	3	0	0	0	1	23	28	0	8	0	22	9	9
COc1ccc(Nc2nccc(N3CCC(NC(=O)c4cc5ccccc5s4)C3)n2)cc1 (stereo not drawn) [GSK1379738]	20	7	8	21	0	15	0	0	0	22	4	10	4	1	0	0	0	0	2	0
COc1cccc(NC(=O)Nc2ccc(C)c(-c3ccc(C(=O)Nc4ccncc4)cc3)c2)c1 [GSK1398474]	23	0	0	0	0	18	0	12	40	16	0	0	0	7	19	0	22	18	8	0
Cc1cnc(N)c(/C=C/c2cncc(C(=O)NCCc3ccc(Cl)cc3Cl)c2)c1.Cl [GSK190937]	0	0	71	45	3	4	0	22	0	9	0	0	2	0	0	0	20	0	19	0
Nc1cccc(-c2ccc3c(N)n[nH]c3c2)n1 [GSK2192730]	41	0	0	0	0	0	0	0	4	24	21	3	0	6	19	0	17	7	2	6
COC(=O)C(NC(=O)NC1CCN(c2ccnc(Nc3ccc(F)cc3)n2)C1)c1ccccc1 (stereo not drawn) [GSK1379712]	13	22	31	37	12	0	0	0	22	22	18	0	38	0	11	0	7	0	8	8
Fc1ccc(-c2nc[nH]c2-c2ccncc2)cc1 [SB-217360]	0	31	0	26	5	0	0	0	19	0	47	34	4	0	6	16	87	8	0	0
COC(=O)c1cccc(NC(=O)NC2CCN(c3ccnc(Nc4ccc(OC)cc4)n3)C2)c1 (stereo not drawn) [GSK1379746]	13	0	2	44	0	14	0	17	0	3	0	0	0	0	0	0	0	14	0	0
Cc1c(Cn2c(C)c(C)n3c(=O)cc(N4CCOCC4)nc23)cccc1C(F)(F)F [GSK2328680]	0	67	11	10	19	1	0	16	0	0	0	0	2	7	0	0	5	0	22	0
COc1ccc2cc(-c3nc(-c4ccccc4C(C)C)[nH]c3-c3ccncc3)ccc2c1 [SB-660566]	25	4	35	0	0	6	0	4	0	42	0	3	18	19	0	25	11	8	2	0
FC(F)(F)c1ccccc1-c1cc(-c2c[nH]nc2-c2ccccn2)ccn1 [GW679396]	0	0	9	14	6	18	0	24	0	6	13	0	0	6	0	0	22	0	13	0
